# Assay outcomes deposited in PubChem BioAssay by several laboratories.
# Rv3671c inh: inhibitors of M. tuberculosis serine protease Rv3671c; 0.048% of 320,000 active; P9WHR9; inhibition, % at 5.96 µM; in the data active means inhibition above about 38%;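 further: extracellular domain of Rv3671c used as enzyme; 0% = enzyme with DMSO and 100% = no enzyme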
# Target sequence (P9WHR9 whole entry, looked up, the tested form may be a part): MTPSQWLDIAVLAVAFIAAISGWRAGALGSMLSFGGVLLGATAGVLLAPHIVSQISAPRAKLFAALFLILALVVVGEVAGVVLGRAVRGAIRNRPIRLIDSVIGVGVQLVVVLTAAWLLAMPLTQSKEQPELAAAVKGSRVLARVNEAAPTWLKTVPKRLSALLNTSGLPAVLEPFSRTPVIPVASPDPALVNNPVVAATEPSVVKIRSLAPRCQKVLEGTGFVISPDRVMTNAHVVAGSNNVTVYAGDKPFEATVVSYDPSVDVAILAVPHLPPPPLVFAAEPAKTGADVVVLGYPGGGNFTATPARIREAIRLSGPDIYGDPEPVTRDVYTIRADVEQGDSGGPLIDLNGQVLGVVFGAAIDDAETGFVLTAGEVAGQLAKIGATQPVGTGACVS
# Mtb bLac sens: beta-lactam sensitization of Mtb H37Rv | 0.27% of 330,000 active | M. tuberculosis H37Rv growth with meropenem, percent inhibition | inhibition, % at 25 µM; call rule not given here;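 further: growth measured after seven days incubation then overnight dye step; 0% = bacteria only wells and 100% = bacteria with antibiotic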
# Mtb UGM inh: Mtb UDP-galactopyranose mutase inhibition. purified UGM, fluorescence polarization probe displacement. inhibition, % at 10 µM. 0.06% of 320,000 active. AID 504406; in the data active means inhibition above about 10%, passing the limit was not always enough; inconclusive means no clear call, values can overlap the other calls
# GDH-TPI counter: inhibits GDH-TPI coupling enzymes, artifact for Mtb FBA screen. GDH-TPI coupled enzyme counterscreen, NADH absorbance. inhibition, % at 4.8 µM. 1.2% of 360,000 active; in the data active means inhibition above about 30%;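 further: 0% = DMSO wells and 100% = wells lacking the enzyme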
# FBA Mtb inh: Mtb fructose-bisphosphate aldolase inhibition; P9WQA3; purified M. tuberculosis FBA, fluorescence read-out; inhibition, % at 1 µM; 2.3% of 360,000 active; in the data active means inhibition above about 27%;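 further: 0% = vehicle and 100% = reference inhibitor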
# Starred values were filed as active, the others as inactive; ? = inconclusive; · = no result shown; + = active, no number. An excerpt weighted towards active compounds, which were near 3.5% of everything screened.
SMILES,Rv3671c inh,Mtb bLac sens,Mtb UGM inh,GDH-TPI counter,FBA Mtb inh
CCOC(=O)c1c([N+](=O)[O-])c(C)[nH]c(=O)c1C#N,-11.7,8.8,2.0,11.0,3.4
CCCc1cc(=O)oc2c(CNc3ccc(OCC)cc3)c(O)ccc12,0.5,97.3,-0.5,9.0,164.8*
Cc1ccc(Cn2c(SC(C)C(N)=O)nc3ccccc3c2=O)cc1 (stereo not drawn),-9.2,6.5,-1.0,5.7,0.2
CCOC(=O)N1CCN(c2ccc(Cl)cc2)CC1,-10.7,-2.8,-3.0,5.9,1.4
COc1ccc(/C=C2\SC(N)=NC2=O)cc1Br,3.4,6.8,2.4,31.3*,-6.7
CSC[C@H](NC(=O)COc1cc2c(c3oc(=O)c(C)c(C)c13)CCC(C)(C)O2)C(=O)O,6.2,3.6,-0.8,15.0,+
CCOC(=O)c1cc2c(=O)n3ccccc3nc2n(Cc2ccc(Cl)cc2)c1=N,·,·,·,5.1,19.8
COc1ccc(CNC(=S)Nc2ccc(F)c(Cl)c2)cc1,-4.1,5.0,1.6,-4.5,1.1
CC(C)NC(=O)C1(C)CCN1C(=O)c1ccc2c(c1)OCO2 (stereo not drawn),·,·,·,-1.8,-2.2
COc1cccc(C(=O)N=c2sc3c(C)ccc(OC)c3n2C)c1,3.2,4.6,-6.1,-1.9,-2.2
CCN(/N=C/C=C/c1ccccc1)c1cc(=O)n(C)c(=O)[nH]1,-11.4,6.8,-0.1,69.7*,-2.5
Nc1c(-c2ccc3c(c2)OCCO3)oc2ccccc2c1=O,-10.2,2.8,2.8,-2.2,+
CC1CC(=O)NN=C1c1ccc(N(C)C)c([N+](=O)[O-])c1 (stereo not drawn),-2.1,-9.9,1.3,37.1*,-4.6
CCC(=O)c1c(CC)c2n3c1CC[C@H]3CCC2,-12.3,2.7,-1.1,8.5,-3.1
Cc1ccc(S(=O)(=O)N2CCCCC2)cc1NC(=O)Cn1c(=O)cnc2ccccc21,-0.2,-2.6,1.2,19.7,0.9
CCOc1ccc(NC(=O)COc2ccc(-n3cnnn3)cc2)cc1,-2.2,74.4,1.1,-6.7,1.8
CN1C(=O)CSc2ccc(NC(=O)NCc3ccc(F)cc3)cc21,-10.2,6.7,-1.8,4.0,0.8
CCn1c(=NC(=O)c2cccc(N3C(=O)CCC3=O)c2)sc2c(C)ccc(OC)c21,-37.5,65.6,0.4,38.3*,6.5
CCOc1ccc(-c2nc(C#N)c(NCC(C)C)o2)cc1,-9.7,99.3,0.0,17.7,155.6*
Cc1nc(N2CCN(C)CC2)c2sc(=S)n(-c3ccccc3)c2n1,-1.8,-3.6,0.8,37.6*,2.0
C#CC1(O)CCC2C3CCC4=CC(=O)CCC4=C3C=CC21C (stereo not drawn),·,·,·,41.7*,14.2
CCOC(=O)/C(C#N)=C1/C=CN(C)C(C)=N1,-8.8,1.5,4.4,67.3*,-2.0
O=C1CC(C(=O)Nc2ccc(Br)cc2)S/C(=N\N=C\c2ccco2)N1 (stereo not drawn),-20.6,6.8,-4.2,51.9*,0.2
CC(C)C(=O)OCC(=O)Nc1ccc(N=Nc2ccccc2)cc1,4.7,-3.3,-0.5,25.6,-1.4
O=C(NCCO)c1ccc2c3n(nc2c1)-c1ccc(Cl)cc1CO3,-15.9,0.3,-1.6,8.4,6.4
SMILES,Rv3671c inh,Mtb bLac sens,Mtb UGM inh,GDH-TPI counter,FBA Mtb inh
CC1(C)Cc2ccccc2-c2nc(NCCO)n(-c3ccccc3)c(=O)c21,-2.2,9.9,1.7,18.2,173.3*
O=C(c1cccs1)N1C[C@@H](n2cc(C3CC3)nn2)[C@H](O)C[C@@H]1c1ccccc1,·,·,·,-10.4,0.4
O=c1nc(/C=C/c2ccc(O)c(O)c2)oc2ccccc12,·,·,·,44.4*,-12.5
Nc1nc2sc3c(c2cc1C(=O)NCC(=O)O)CCCC3,8.3,5.0,1.1,4.4,-2.5
O=c1c2ccccc2cnn1CCOc1cccc(Br)c1,-0.6,-7.0,-0.9,-10.3,0.2
COc1ccc(S(=O)(=O)N2CCCCC2)cc1NC(=O)CCCOc1ccc(C)cc1,-1.0,-1.8,-0.3,9.1,-0.4
COCCNC(=O)Cn1cc(/C=C2\C(=O)NC(=O)N(c3ccccc3F)C2=O)c2ccccc21,-10.6,1.8,14.9*,-3.7,-3.5
CCOC(=O)c1oc2nc(C(C)C)c3c(c2c1N)CC(C)(C)OC3,·,·,·,-1.8,149.4*
FC(F)(F)c1cnc(N/N=C/c2ccncc2)c(Cl)c1,-5.9,-2.6,2.5,56.8*,-0.4
Cc1ccccc1NC(=O)c1ccc2c(c1)N(C)CCS2,-1.6,-3.7,-0.2,19.9,3.9
C(/C=C/c1ccco1)=N/N1CCN(c2ccccc2)CC1,-11.8,34.9,-0.5,46.6*,-2.9
Cc1cc2oc(=O)cc(CN3CCOCC3)c2c(C)c1Cl,·,4.2,-4.3,-6.0,136.7*
Cc1sc2ncn(/N=C/c3ccco3)c(=O)c2c1C,10.4,-0.2,0.2,6.1,1.4
CCOc1ccc(/C=C2\CCCc3c2nc2ccccc2c3C(=O)O)cc1OC,3.0,-15.2,70.3*,10.7,-7.5
Cc1cc(C(=O)NCCN2CCOCC2)c2ccccc2n1,-6.5,-7.7,1.4,14.6,3.8
O=C(NCc1cccnc1)/C(=C\c1ccc(-c2cccc(Cl)c2)o1)S(=O)(=O)c1ccccc1,-18.2,7.0,2.2,40.7*,-0.2
CC(=O)c1cc2c(C)cc(=O)oc2cc1O,-7.7,-5.5,-0.8,17.2,9.0
O=C(Nc1ccc(Cl)c(S(=O)(=O)N2CCOCC2)c1)[C@@H]1CCCN1C(=O)c1cccs1,-2.4,-0.6,0.9,-0.3,-3.2
COc1ccc(-c2nc(C#N)c(NCC3CCCO3)o2)cc1OC (stereo not drawn),-8.4,-5.2,0.4,13.8,180.2*
COc1ccc(/C=C/C(=O)NNc2cc(=O)n(C)c(=O)n2C)cc1OC,-18.3,0.6,-1.3,33.5*,11.5
CCCCNC(=O)CC1S/C(=N/N=C/c2ccc(OC)cc2)NC1=O (stereo not drawn),-1.2,-10.5,-0.3,33.2*,-1.7
COCCNC(=O)Cn1cc(/C=C2\C(=O)NC(=O)N(c3cccc(C)c3C)C2=O)c2ccccc21,-3.8,-1.4,2.4,6.0,0.1
Cc1ccc2nc3c(cc(C(=O)NCC4CCCO4)c(=N)n3CC3CCCO3)c(=O)n2c1 (stereo not drawn),0.8,1.6,-0.4,2.2,+
OCCN(CCO)c1cc2c3ccccc3ccc2c2ccccc12,·,·,·,1.8,130.8*
COc1ccc(-c2cc(=O)c3c(OC)c(OC)c(OC)cc3o2)cc1,3.3,3.6,-0.3,32.4*,-1.1
SMILES,Rv3671c inh,Mtb bLac sens,Mtb UGM inh,GDH-TPI counter,FBA Mtb inh
COc1ccccc1Oc1coc2c(CN(C)C)c(O)ccc2c1=O,-3.5,-0.1,1.1,25.2,114.0*
N=c1c(C(=O)NCc2ccc3c(c2)OCO3)cc2c(=O)n3ccccc3nc2n1Cc1cccnc1,-5.4,-3.8,-1.3,5.3,3.1
O=C(/C=C/c1cccs1)Nc1cccnc1,-9.7,-4.7,4.0,32.3*,-3.2
Cc1nc(SCC(=O)N(C)C2CCS(=O)(=O)C2)c(C#N)c(C)c1C (stereo not drawn),0.0,3.6,3.9,5.6,1.8
CCc1c(C)c2cc(Cl)c(O)c(CN(CC)CC)c2oc1=O,5.5,-9.8,0.2,12.9,+
COc1ccccc1-n1nnnc1SCC(=O)N1CCCC1=O,-4.5,-25.9,-0.8,6.5,1.0
CC(=O)Nc1ccc(-c2nc3ccc(NC(C)=O)cc3o2)cc1,-2.3,-3.1,-0.1,9.7,+
Cc1c(C)c2c(OCC(=O)NC3CC3)cc3c(c2oc1=O)CCC(C)(C)O3,-5.5,3.7,2.3,13.2,+
